Laboratory results: PubChem BioAssay (NCI)
The panel holds about 83,000 compounds, 20% with a hit somewhere; the sample as a whole holds those more often.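 The endpoint reported here, percent growth, reads 100 for growth as untreated, 0 for no net growth and -100 for all cells dead.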 The source made the active and inactive calls. The calls were made as follows: active = growth percent below 10; inactive = the rest.

These compounds were tested on ACHN renal (assay: NCI-60 one-dose screen, 48 h (100 = growth as untreated, 0 = no growth, -100 = all killed)). Conditions: 10 µM unless noted.

Structure (SMILES)	growth
O=C(COc1ccc(NC(=O)Nc2ccc(Cl)cc2)cc1)N/N=C/c1ccccc1	-77.4% (active)
COc1cc(/C=C/C(=O)c2ccccc2)ccc1Oc1nc(Nc2ccc(F)cc2)nc(N(C)C)n1	-4.12% (active)
CN(C)CCCNC(=O)c1cc(NC(=O)c2cc(NC(=O)c3ccc(/C=C/c4ccccc4)cc3)cn2C)cn1C	40.3% (inactive)
COc1ccc(C(=O)/C=C/c2ccc(Oc3nc(Nc4ccc(F)cc4)nc(N(C)C)n3)c(OC)c2)cc1	36.9% (inactive)
CN(C)CCOc1ccc(C(=O)C2[C@H](c3ccc(Cl)cc3)[C@@H](c3ccccc3)NC23C(=O)Nc2ccc(Br)cc23)cc1 (some centres not stated)	-27.9% (active)
COc1ccc(-c2ccc(SCC(=O)NCCc3ccc(S(N)(=O)=O)cc3)nn2)cc1	89.3% (inactive)
Cc1nc(Nc2ncc(C(=O)Nc3c(C)cccc3Cl)s2)cc(N2CCN(CCCNC(=O)COc3ccc(C4CCC(=O)NC4=O)cc3)CC2)n1 (configuration not stated)	8.27% (active)
C=C1CCC2C3(C)COC(c4ccc(F)cc4)OC3CCC2(C)C1C/C=C1/C(=O)OCC1O (configuration not stated)	-97.6% (active)
O=c1onc(-c2cc3ccccc3nc2Cl)n1-c1cccc2ccccc12	50.4% (inactive)
O=C1NC(=O)/C(=C/c2ccccc2OCc2cc3ccccc3nc2Cl)S1	86.2% (inactive)
O=C(COc1ccc(NC(=O)Nc2ccc(Cl)c(Cl)c2)cc1)N=Nc1c(O)[nH]c2ccc(Br)cc12	12.5% (inactive)
COc1cccc(/C=C/c2nc3ccccc3c(=O)n2CC(=O)Nc2ccc(Cl)cc2)c1	-1.49% (active)
